Screening data from PubChem.
In the library only some 0.43% were active in any assay of this set; here they are far more common.
MmCpn inh = Inhibitors of TCP-1 ring complex (TRiC) of Methanococcus maripaludis (MmCpn): qHTS. Chaperonin Mm-Cpn (Methanococcus maripaludis). purified Mm-Cpn ATPase, ADP Transcreener TR-FRET. Potency, µM (doses to about 76.9 µM), most hits filed as inhibitors. hit rate 0.031% among 330,000; also: nearly all actives have a fitted effect of over 80% in size
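Reaction buffer contained 30 mM Tris pH 7.4, 100 mM KCl, 5 mM MgCl2 and 1 mM DTT. Mm-CPN (25 nM final) hydrolysed 10 uM ATP over 30 min at 37°C; ADP was read by HTRF.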
Rango dissoc inh = qHTS Assay for Inhibitors of RanGTP induced Rango (Ran-regulated importin-beta cargo) - Importin beta complex dissociation | Biochemical FRET Rango-importin beta, RanGTP-induced dissociation | Potency, µM (top dose mostly 46.1 µM) | hit rate 0.071% among 340,000; calls by dose curve; also: nearly all actives have a fitted effect of over 45% in size
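Two FRET readings bracket the reaction: one 5 min after compound meets Rango–importin beta, another 45 min after RanGTP-RCC1 (0.6 uM Ran, 0.2 uM RCC1, 2 mM GTP) is added. Only the second defines inhibition.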
B2AR arrestin = qHTS assay of beta-arrestin-biased ligands of beta2-adrenergic receptor; Beta-2 adrenergic receptor (Homo sapiens), P07550; beta-arrestin recruitment to beta2AR, cell-based reporter; Potency, µM (top dose mostly 46.1 µM), usual class: activators; hit rate 0.02% among 330,000; also: nearly all actives have a fitted effect of over 65% in size
Rango complex inh = qHTS Assay for Inhibitors of Rango (Ran-regulated importin-beta cargo) - Importin beta complex formation; Importin subunit beta-1 (Homo sapiens), Q14974; hit rate 0.031% among 340,000; Rango CFP/YFP FRET sensor + importin beta, 45 min; AID 540263, 2011; Potency, µM (doses to about 92.2 µM); calls by dose curve; also: nearly all actives have a fitted effect of over 15% in size
Target sequence (Q14974 whole entry, looked up): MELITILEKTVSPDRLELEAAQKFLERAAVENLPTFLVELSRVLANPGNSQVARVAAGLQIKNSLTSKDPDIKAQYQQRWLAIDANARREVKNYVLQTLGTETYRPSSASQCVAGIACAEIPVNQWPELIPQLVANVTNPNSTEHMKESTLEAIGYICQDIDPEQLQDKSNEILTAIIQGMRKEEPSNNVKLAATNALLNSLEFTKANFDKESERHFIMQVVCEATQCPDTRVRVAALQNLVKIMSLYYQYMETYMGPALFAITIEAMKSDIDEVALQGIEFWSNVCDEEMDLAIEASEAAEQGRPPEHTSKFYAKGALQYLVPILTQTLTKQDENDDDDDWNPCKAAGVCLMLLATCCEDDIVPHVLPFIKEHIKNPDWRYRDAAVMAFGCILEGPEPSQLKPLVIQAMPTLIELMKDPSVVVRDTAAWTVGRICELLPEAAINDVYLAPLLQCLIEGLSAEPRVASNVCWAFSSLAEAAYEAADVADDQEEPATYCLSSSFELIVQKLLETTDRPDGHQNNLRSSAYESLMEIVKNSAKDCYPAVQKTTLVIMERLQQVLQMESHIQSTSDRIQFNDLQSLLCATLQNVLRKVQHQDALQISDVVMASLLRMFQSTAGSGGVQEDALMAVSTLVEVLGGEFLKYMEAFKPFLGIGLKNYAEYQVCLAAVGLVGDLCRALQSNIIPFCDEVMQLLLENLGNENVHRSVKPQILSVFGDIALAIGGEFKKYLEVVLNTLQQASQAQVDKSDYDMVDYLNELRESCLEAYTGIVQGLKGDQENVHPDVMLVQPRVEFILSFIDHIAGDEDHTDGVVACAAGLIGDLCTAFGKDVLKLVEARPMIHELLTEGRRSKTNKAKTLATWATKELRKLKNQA
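FRET biosensor Rango (snurportin 1 IBB between N-terminal EYFP and C-terminal Cerulean), 50 nM in PBS/1 mM DTT/0.02% Tween-20/0.1% BSA, preincubated 5 min RT with compound; 0.125 microM importin beta added, 45 min RT, CFP/YFP FRET ratio read.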
CCT modulator = High-Throughput Screening for Modulators of Cytosolic Chaperonin Activity. purified chaperonin ATPase assay, HTRF ADP detection, 30 min. activity change, % (test concentration not listed), hits read low. hit rate 0.3% among 360,000; in the data active = activity change below about -30%
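Enzyme 40 or 20 nM (batch-dependent) in Tris pH 7.4/KCl/MgCl2/DTT; cpd 76 uM single point; ATP 10 uM; 30 min 37 °C; Transcreener ADP HTRF detection, 30 min RT; ratio 665/615.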
Large screens that a line does not name were inactive. Unless noted, calls follow the shape of the dose curve; as a rule, active = well fitted curve in the direction sought with a large enough effect; inconclusive = small, poorly fitted or top-dose-only effect, or another doubt; inactive = no such curve, though single readings can be large; an effect the other way counts as inactive or inconclusive.

O=S(=O)(NCC1OCCc2ccccc21)c1ccc(S(=O)(=O)N2CCOCC2)cc1 (centres undefined)	CCT modulator -51.9
COCCNC(=O)C1(C)CCN(C(=O)COc2ccc(Cl)cc2Cl)C1 (centres undefined)	none (no result: MmCpn inh, Rango dissoc inh, B2AR arrestin, Rango complex inh)
CCOC(=O)c1cc(C(C)=O)n2ccccc12	none
COCCn1c(N)c(C(=O)c2cccc(S(=O)(=O)N3CCCCCC3)c2)c(=O)[nH]c1=O	none
S=c1[nH]nc(COc2ccccc2)n1/N=C/C=C/c1ccco1	none
COC(=O)c1c(NC(=O)Cn2cnc([N+](=O)[O-])n2)sc2c1CCC(C)C2 (centres undefined)	none
CCCc1cc(=O)n2[nH]c(C)c(-c3ccccc3OC)c2n1	none (no result: MmCpn inh, Rango dissoc inh, B2AR arrestin, Rango complex inh)
Cc1occc1C(=O)N(Cc1nc(-c2ccccc2)no1)C(C)C	CCT modulator -72.2
Cc1ccccc1C(=O)NCC(c1ccco1)N1CCc2ccccc2C1 (centres undefined)	MmCpn inh 39.8µM
CCOC(=O)c1sc(=NC(=O)c2ccc(OC(C)C)cc2)n(C)c1C	CCT modulator -33.8
Cc1cccc(C)c1Nc1n[nH]c(=S)s1	none (no result: MmCpn inh, Rango dissoc inh, B2AR arrestin, Rango complex inh)
CCCc1cc(=O)n2[nH]c(C)c(-c3ccccc3)c2n1	CCT modulator -57.2
O=C(C1CCN(S(=O)(=O)c2ccc(F)cc2)CC1)N1CCOCC1	CCT modulator -41.4
CCOC(=O)c1cnc(-n2nc(C)cc2C)nc1NC	B2AR arrestin 17.8µM
COc1cc(/C=N/NC(=O)/C(=C/c2ccccc2)CCO)ccc1O	none
CCCCNc1nc2sc3c(c2c(=O)n1-c1cccc(Cl)c1)CCN(C)C3	Rango dissoc inh inconclusive, Rango complex inh inconclusive
COc1ccccc1/C=C(/CC(=O)NCc1ccc(F)cc1)c1nc2ccccc2s1	none
N#Cc1ccccc1-c1csc(N2CCC(C(N)=O)CC2)n1	none (no result: Rango dissoc inh, B2AR arrestin, Rango complex inh, CCT modulator)
CCOC(=O)C1OC1(c1ccccc1)c1ccccc1 (centres undefined)	none (no result: MmCpn inh, B2AR arrestin)
Fc1c(F)c(C(F)(F)F)c(F)c(F)c1N/N=C\c1cccs1	CCT modulator -36.9
CC(CC(=O)Nc1cccc(F)c1)S(=O)(=O)c1ccc2c(c1)NC(=O)CO2 (centres undefined)	none
Cc1ccc(S(=O)(=O)N2CCN(c3cc4c(cc3[N+](=O)[O-])n(C)c(=O)n4C)CC2)cc1	CCT modulator -54.2
O=C(N/N=C/c1ccc(O)cc1O)/C(=C/c1ccccc1)CCO	Rango dissoc inh inconclusive, Rango complex inh inconclusive, CCT modulator -35.1
CCCCNC(=O)CCCCCNS(=O)(=O)c1ccc(OC)cc1	CCT modulator -40.8
CCOC(=O)c1cnc(-n2nc(C)cc2C)nc1Nc1ccc(C)cc1	none
COc1ccc([C@@H]2CC=C(C(=O)O)[C@H](c3ccccc3)N2S(=O)(=O)c2ccccc2C)cc1	CCT modulator -49.3
CC(NC(=O)COC(=O)CNC(=O)c1ccccc1Cl)C1CC2CCC1C2 (centres undefined)	CCT modulator -39.7
Cc1cccc(N(CC(=O)NC(C)C)C(=O)c2ccc(N3CCCC3)nc2)c1	CCT modulator -34.8
CC1(c2nnc(-c3ccncc3)o2)CC(c2ccc([N+](=O)[O-])cc2)=NO1 (centres undefined)	CCT modulator -62.3
NC(=O)C1CCN(c2nc(-c3ccc4c(c3)OCO4)cs2)CC1	none (no result: Rango dissoc inh, B2AR arrestin, Rango complex inh, CCT modulator)
Cc1ccccc1NC(=O)CC(C)S(=O)(=O)c1ccc2c(c1)NC(=O)CO2 (centres undefined)	CCT modulator -62.5
COc1cccc(C(c2c(N)[nH]c(=S)[nH]c2=O)c2c(N)[nH]c(=S)[nH]c2=O)c1	none
COc1ccccc1Nc1nc(N)nc(CN2CC(C)CC(C)C2)n1 (centres undefined)	none
COc1ccccc1/C=C(/CC(=O)NCc1ccccc1)c1nc2ccccc2s1	CCT modulator -33.9
S=c1[nH]nc(COc2ccccc2)n1/N=C/C=C/c1ccccc1	CCT modulator -86.6
O=C(O)c1cc(O)c2c(c1)[C@@H]([C@H]1c3cc(C(=O)O)cc(O)c3C(=O)c3c(O[C@@H]4O[C@H](CO)[C@@H](O)[C@H](O)[C@H]4O)cccc31)c1cccc(OC3O[C@H](CO)[C@@H](O)[C@H](O)[C@H]3O)c1C2=O (some centres undefined)	Rango complex inh inconclusive
Cn1nnc2ccccc2c1=O	none
O=C(O)c1cc(O)c2c(c1)[C@H]([C@H]1c3cc(C(=O)O)cc(O)c3C(=O)c3c(O[C@@H]4O[C@H](CO)[C@@H](O)[C@H](O)[C@H]4O)cccc31)c1cccc(OC3O[C@H](CO)[C@@H](O)[C@H](O)[C@H]3O)c1C2=O (some centres undefined)	Rango dissoc inh 18.4µM, Rango complex inh inconclusive
CC(C)c1ccc(Nc2n[nH]c(=S)s2)cc1	CCT modulator -62.7 (no result: MmCpn inh, Rango dissoc inh, B2AR arrestin, Rango complex inh)
CCOc1ccc(CCNC(=O)CS(=O)Cc2nc(-c3ccccc3Cl)oc2C)cc1OCC (centres undefined)	none
Cc1cccc(CNc2ncnc3ccc(-c4ccc5c(ccn5C)c4)cc23)c1	none (no result: Rango dissoc inh, Rango complex inh, CCT modulator)
O=C(Nc1ccc(C(=O)NC2CCCCC2)cc1)c1cccnc1	none
Cc1ccc(/C=C(\NC(=O)c2ccccc2)C(=O)NC2CCN(Cc3ccccc3)CC2)o1	none
CCCCCNc1nc2sc3c(c2c(=O)n1-c1cccc(Cl)c1)CCN(C)C3	Rango dissoc inh 16.4µM, Rango complex inh inconclusive
C[C@H]1CN([C@@H](C)CO)C(=O)c2cc(Br)cnc2O[C@H]1CN(C)Cc1ccccc1C(=O)O	none (no result: MmCpn inh, Rango dissoc inh, B2AR arrestin, Rango complex inh)
CCc1ccccc1N(CC(=O)N1CCc2ccccc2C1)S(C)(=O)=O	CCT modulator -31.0
CN(CC(=O)Nc1ccccc1Cl)C(=O)COC(=O)C1=COCCO1	none
CCOC(=O)c1cc(Br)c(=O)n2ccccc12	MmCpn inh 28.2µM
O=C(Nc1ccc2c(c1)OCCO2)C1c2ccccc2OCC(=O)N1CC(F)(F)F (centres undefined)	none (no result: MmCpn inh, Rango dissoc inh, B2AR arrestin, Rango complex inh)
CN(C(=O)NC1CCCCC1)[C@H]1C[C@H]2c3[nH]c4ccccc4c3CCN2C(=O)[C@H]1CO	CCT modulator -56.7 (no result: MmCpn inh, Rango dissoc inh, B2AR arrestin, Rango complex inh)
COc1cccc(C2=CC(c3ccc(OC)c(OC)c3)NC(=S)N2)c1 (centres undefined)	Rango dissoc inh 7.31µM, Rango complex inh inconclusive
CCC(C)(C)NC(=O)CN(C(=O)c1ccc(N2CCCC2)nc1)c1ccc(F)cc1	none
C=CCn1c(=O)c2ccccc2n2c(SCC(=O)NCC)nnc12	none
Cc1ccc(CCNC(=O)CS(=O)Cc2nc(-c3ccccc3Cl)oc2C)cc1 (centres undefined)	CCT modulator -60.0
